This note sets out measurements from ChEMBL document CHEMBL1961873, “Compounds: GSK PKIS; Assays: Nanosyn kinase panel” (2012).

For assay [1], the target named is T1, Ephrin type-B receptor 2 (Homo sapiens) (UniProt P29323).
T1 sequence (whole entry): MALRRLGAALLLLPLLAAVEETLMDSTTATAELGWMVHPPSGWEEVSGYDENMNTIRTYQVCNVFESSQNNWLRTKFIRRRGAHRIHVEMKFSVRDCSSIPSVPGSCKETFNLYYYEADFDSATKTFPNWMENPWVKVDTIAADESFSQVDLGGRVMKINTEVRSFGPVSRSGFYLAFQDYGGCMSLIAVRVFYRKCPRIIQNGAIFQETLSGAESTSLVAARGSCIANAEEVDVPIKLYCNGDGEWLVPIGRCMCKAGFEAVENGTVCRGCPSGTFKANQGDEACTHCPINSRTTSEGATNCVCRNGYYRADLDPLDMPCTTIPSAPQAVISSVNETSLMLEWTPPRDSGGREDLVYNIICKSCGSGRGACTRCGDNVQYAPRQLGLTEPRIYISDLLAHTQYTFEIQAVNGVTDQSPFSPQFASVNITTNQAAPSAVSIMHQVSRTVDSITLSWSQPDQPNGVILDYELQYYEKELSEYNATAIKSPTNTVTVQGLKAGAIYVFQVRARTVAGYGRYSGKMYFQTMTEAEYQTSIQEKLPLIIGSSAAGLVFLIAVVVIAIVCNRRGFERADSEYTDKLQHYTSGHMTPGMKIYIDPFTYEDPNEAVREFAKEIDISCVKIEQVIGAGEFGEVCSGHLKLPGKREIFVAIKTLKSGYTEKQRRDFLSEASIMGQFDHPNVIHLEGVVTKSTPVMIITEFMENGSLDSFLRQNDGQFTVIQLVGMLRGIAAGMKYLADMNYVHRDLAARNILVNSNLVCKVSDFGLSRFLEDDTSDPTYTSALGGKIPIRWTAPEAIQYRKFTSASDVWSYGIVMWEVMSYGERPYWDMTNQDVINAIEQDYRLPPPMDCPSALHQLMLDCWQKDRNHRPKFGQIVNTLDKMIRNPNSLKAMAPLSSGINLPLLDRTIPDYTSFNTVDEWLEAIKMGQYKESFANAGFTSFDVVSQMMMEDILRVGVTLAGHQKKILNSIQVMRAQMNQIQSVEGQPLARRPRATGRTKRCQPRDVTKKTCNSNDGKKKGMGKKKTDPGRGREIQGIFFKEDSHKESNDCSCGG
The note with it: at 1 µM.

Assay [2] addresses T2, Ephrin type-B receptor 3 (Homo sapiens) (UniProt P54753).
T2 sequence (whole entry): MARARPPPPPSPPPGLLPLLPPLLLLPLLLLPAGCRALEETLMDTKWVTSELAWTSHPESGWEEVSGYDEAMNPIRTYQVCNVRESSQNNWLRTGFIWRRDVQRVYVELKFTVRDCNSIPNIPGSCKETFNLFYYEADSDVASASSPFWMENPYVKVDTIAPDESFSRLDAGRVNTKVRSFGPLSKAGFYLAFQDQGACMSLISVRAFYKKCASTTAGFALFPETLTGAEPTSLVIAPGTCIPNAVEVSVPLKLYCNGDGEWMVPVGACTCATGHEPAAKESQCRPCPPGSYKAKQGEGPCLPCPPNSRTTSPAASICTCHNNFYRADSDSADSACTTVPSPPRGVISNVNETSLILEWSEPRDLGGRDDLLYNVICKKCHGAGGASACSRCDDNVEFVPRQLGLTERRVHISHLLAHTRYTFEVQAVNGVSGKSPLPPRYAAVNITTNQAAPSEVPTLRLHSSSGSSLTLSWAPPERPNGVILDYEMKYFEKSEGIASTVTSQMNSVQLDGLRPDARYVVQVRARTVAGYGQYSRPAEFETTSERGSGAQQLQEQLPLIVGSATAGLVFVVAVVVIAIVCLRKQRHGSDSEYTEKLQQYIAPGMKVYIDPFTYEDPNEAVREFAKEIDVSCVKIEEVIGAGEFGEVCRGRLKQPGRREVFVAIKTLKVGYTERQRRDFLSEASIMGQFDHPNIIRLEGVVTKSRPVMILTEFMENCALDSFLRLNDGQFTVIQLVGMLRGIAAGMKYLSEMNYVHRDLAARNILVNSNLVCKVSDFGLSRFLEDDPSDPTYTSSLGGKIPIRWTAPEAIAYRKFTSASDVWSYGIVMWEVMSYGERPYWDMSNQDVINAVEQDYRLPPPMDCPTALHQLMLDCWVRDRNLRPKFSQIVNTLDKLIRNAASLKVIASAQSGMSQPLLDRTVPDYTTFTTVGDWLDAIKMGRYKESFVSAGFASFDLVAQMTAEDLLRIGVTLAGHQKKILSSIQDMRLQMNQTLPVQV
The note with it: at 0.1 µM.

Assay [3] concerns the target T2, Ephrin type-B receptor 3 (Homo sapiens). The note with it: at 1 µM.
Assay [4] concerns the target T3, Ephrin type-B receptor 4 (Homo sapiens) (UniProt P54760).
T3 sequence (whole entry): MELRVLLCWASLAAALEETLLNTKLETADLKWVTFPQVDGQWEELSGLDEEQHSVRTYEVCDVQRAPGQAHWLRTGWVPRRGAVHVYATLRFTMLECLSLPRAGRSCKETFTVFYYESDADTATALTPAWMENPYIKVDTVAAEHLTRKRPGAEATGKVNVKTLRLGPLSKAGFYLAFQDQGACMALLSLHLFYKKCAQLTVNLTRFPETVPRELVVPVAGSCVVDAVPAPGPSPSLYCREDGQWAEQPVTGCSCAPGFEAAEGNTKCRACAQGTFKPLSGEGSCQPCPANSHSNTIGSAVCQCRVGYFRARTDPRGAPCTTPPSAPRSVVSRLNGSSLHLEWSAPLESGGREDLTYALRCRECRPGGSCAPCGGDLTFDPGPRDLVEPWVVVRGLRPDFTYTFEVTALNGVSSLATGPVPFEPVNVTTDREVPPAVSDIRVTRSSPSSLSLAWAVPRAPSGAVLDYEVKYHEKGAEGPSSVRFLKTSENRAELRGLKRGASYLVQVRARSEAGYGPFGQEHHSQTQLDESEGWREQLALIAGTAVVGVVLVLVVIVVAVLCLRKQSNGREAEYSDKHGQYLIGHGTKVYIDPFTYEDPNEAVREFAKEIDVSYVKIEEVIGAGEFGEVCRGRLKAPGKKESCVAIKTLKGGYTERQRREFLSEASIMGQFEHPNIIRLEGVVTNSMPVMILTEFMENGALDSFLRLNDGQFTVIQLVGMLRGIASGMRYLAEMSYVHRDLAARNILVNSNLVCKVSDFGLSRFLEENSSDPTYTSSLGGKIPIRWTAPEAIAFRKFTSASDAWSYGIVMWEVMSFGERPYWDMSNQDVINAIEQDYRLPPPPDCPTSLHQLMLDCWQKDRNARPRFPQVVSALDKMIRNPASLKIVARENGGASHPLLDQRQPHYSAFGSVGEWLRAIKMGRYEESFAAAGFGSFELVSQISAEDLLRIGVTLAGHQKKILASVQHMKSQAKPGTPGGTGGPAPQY
The note with it: at 0.1 µM.

Assay [5] concerns the target T3, Ephrin type-B receptor 4 (Homo sapiens). To be noted: at 1 µM.
Assay [6] concerns the target Receptor tyrosine-protein kinase erbB-2 (Homo sapiens) (UniProt P04626). To be noted: at 0.1 µM.
Assay [7] has the same target. The note with it: at 1 µM.
For assay [8], the target named is Receptor tyrosine-protein kinase erbB-4 (Homo sapiens) (UniProt Q15303). The note with it: at 0.1 µM.
Receptor tyrosine-protein kinase erbB-4 (Homo sapiens), sequence (Q15303 whole entry): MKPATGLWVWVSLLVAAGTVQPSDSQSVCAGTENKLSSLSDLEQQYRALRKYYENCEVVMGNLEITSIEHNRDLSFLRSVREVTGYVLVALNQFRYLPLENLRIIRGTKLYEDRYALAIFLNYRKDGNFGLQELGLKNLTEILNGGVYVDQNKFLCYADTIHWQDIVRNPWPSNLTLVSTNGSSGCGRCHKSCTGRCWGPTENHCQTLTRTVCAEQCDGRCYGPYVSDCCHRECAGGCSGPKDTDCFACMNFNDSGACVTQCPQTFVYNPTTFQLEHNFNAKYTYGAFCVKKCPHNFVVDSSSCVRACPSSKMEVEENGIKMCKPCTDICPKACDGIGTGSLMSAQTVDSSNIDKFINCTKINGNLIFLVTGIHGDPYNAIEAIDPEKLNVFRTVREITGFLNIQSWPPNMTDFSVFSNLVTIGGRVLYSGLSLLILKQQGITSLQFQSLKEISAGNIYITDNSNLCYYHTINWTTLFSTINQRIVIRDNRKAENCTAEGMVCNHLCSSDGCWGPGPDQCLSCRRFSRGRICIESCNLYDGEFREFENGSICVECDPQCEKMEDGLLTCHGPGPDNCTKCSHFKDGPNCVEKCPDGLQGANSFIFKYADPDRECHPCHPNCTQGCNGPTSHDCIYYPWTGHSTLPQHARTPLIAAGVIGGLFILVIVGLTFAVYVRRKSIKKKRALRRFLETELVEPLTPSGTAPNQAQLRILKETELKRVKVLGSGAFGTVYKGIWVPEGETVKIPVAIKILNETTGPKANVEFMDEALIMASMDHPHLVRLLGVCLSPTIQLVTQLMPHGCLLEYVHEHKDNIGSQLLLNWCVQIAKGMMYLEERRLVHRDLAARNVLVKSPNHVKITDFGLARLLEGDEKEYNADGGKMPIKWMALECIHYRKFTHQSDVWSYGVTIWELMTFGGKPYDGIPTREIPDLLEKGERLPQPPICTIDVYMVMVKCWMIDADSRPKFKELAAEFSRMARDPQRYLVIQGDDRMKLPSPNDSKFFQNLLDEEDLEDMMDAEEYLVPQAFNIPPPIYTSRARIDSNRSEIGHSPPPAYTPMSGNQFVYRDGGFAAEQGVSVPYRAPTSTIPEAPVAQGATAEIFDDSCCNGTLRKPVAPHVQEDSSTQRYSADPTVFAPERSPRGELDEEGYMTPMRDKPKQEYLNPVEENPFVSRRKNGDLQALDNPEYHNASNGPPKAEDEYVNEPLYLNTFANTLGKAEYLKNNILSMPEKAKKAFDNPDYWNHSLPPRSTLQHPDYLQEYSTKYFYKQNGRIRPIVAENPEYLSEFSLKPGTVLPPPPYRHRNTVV
Assay [9] shares this target. The note with it: at 1 µM.
In assay [10] the target is Tyrosine-protein kinase Fer (Homo sapiens) (UniProt P16591). To be noted: at 0.1 µM.
Tyrosine-protein kinase Fer (Homo sapiens), sequence (P16591 whole entry, looked up): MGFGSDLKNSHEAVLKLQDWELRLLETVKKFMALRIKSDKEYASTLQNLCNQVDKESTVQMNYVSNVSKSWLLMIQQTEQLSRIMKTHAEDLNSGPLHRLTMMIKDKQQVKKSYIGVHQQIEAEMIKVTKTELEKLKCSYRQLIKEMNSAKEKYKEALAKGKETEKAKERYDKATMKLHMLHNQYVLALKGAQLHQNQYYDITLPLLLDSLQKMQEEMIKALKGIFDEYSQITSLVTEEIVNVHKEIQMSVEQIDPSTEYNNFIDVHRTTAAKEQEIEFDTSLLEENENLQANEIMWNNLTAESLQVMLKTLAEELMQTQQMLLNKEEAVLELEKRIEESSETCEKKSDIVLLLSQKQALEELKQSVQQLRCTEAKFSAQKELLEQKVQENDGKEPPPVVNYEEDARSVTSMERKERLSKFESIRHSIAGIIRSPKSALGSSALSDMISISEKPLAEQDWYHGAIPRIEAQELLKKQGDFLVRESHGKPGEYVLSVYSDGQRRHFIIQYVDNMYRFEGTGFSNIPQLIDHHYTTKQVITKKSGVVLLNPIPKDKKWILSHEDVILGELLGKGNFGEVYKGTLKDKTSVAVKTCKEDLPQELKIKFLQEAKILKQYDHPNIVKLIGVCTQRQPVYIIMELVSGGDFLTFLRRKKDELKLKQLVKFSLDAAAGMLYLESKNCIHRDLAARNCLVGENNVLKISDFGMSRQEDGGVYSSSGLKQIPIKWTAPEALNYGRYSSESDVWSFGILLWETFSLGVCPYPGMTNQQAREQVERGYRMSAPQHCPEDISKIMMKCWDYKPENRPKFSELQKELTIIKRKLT
For assay [11] the target is unchanged. The note with it: at 1 µM.
Assay [12] addresses Tyrosine-protein kinase Fes/Fps (Homo sapiens) (UniProt P07332). The note with it: at 0.1 µM.
The target is the same in assay [13]. To be noted: at 1 µM.
In assay [14] the target is Fibroblast growth factor receptor 1 (Homo sapiens) (UniProt P11362). To be noted: at 0.1 µM.
For assay [15] the target is unchanged. The note with it: at 1 µM.
Assay [16] has as its target Fibroblast growth factor receptor 2 (Homo sapiens) (UniProt P21802). To be noted: at 0.1 µM.
For assay [17] the target is unchanged. To be noted: at 1 µM.
In assay [18] the target is Fibroblast growth factor receptor 3 (Homo sapiens) (UniProt P22607). The note with it: at 0.1 µM.
The target is the same in assay [19]. The note with it: at 1 µM.
Assay [20] addresses Fibroblast growth factor receptor 4 (Homo sapiens) (UniProt P22455). To be noted: at 0.1 µM.

Fibroblast growth factor receptor 4 (Homo sapiens), sequence (P22455 22-802 limits assumed): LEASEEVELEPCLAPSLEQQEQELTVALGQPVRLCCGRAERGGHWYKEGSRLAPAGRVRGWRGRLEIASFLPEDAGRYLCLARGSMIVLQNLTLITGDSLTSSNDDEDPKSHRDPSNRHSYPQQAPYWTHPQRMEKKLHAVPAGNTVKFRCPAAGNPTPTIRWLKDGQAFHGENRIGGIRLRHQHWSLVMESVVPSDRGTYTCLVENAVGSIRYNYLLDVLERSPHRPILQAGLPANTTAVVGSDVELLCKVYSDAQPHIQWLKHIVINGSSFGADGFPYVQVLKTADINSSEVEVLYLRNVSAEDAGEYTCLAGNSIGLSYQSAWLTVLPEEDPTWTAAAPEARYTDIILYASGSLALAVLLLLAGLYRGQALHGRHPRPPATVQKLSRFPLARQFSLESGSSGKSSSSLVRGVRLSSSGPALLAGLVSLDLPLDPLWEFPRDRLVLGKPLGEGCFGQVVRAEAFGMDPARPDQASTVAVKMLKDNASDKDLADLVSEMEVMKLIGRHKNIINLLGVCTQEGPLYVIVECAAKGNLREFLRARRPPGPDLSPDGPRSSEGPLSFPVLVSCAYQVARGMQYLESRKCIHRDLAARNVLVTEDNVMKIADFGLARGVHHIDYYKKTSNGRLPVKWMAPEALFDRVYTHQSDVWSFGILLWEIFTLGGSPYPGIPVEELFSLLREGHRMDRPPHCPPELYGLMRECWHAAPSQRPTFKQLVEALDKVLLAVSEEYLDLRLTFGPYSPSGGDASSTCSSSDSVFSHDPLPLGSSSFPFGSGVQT
Fibroblast growth factor receptor 2 (Homo sapiens), sequence (P21802 22-821 limits assumed): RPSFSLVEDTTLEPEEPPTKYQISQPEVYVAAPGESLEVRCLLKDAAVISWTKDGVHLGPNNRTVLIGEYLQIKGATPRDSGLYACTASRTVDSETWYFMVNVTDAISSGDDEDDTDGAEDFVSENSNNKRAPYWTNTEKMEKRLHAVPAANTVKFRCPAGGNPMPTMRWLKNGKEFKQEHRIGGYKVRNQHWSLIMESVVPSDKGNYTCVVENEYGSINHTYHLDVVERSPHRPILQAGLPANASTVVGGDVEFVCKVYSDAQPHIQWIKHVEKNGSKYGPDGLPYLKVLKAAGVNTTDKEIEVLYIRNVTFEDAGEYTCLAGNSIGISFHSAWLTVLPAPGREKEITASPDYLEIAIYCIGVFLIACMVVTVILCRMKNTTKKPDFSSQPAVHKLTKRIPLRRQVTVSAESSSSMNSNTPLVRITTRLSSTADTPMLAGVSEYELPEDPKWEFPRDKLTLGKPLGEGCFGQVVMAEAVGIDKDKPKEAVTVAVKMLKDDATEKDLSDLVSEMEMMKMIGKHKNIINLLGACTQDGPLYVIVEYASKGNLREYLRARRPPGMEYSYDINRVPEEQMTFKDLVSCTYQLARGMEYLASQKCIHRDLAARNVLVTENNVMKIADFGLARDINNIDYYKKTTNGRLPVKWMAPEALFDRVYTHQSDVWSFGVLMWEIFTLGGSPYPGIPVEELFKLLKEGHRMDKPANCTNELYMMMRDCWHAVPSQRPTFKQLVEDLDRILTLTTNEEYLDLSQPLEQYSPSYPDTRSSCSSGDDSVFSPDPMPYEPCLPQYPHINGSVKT
Receptor tyrosine-protein kinase erbB-2 (Homo sapiens), sequence (P04626 whole entry): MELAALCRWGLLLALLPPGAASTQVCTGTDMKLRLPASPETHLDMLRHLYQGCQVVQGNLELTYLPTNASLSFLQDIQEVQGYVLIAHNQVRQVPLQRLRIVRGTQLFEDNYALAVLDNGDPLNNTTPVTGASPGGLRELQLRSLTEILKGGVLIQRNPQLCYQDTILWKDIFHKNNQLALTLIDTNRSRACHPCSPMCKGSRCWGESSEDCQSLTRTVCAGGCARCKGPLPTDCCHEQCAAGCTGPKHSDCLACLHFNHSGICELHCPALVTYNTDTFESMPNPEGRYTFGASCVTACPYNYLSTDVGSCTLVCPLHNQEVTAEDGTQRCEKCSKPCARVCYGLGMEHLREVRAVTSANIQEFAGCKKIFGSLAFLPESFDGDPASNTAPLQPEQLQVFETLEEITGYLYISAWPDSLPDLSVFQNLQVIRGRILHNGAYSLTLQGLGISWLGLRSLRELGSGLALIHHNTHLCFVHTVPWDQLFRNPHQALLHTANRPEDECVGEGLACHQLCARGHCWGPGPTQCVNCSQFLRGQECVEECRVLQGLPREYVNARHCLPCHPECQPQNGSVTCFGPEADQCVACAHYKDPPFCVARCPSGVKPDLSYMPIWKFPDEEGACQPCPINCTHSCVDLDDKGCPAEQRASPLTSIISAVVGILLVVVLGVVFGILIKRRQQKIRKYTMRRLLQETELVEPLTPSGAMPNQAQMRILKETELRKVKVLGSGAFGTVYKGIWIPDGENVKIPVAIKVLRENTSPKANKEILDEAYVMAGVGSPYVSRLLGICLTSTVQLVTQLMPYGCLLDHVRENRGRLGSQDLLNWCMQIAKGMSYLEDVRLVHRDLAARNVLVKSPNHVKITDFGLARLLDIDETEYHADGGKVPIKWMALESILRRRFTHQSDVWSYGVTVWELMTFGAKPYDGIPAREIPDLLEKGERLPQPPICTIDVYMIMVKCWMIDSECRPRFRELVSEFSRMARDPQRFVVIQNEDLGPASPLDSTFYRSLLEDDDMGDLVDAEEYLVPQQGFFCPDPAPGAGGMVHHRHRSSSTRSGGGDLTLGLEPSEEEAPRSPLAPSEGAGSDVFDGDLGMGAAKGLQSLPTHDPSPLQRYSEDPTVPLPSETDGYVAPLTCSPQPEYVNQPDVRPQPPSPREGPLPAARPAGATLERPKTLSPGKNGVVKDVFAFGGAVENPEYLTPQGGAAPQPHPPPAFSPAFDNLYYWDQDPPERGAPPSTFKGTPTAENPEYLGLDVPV

On to `N#Cc1ccc2c(-c3ccnc(NC4CC4)n3)c(-c3ccc(F)cc3)nn2c1`, for which the inhibition is 24.5% in assay [1]; 5.62% in [2]; 4.39% in assay [3]; -0.62% in assay [4]; 2.45% in assay [5]; 1.97% in [6]. The inhibition is 5% in assay [7]; 5.5% in [8]; 13.4% in assay [9]; -2.41% in [10]; -0.62% in assay [11]; 1.05% in assay [12]. Further, the inhibition is 1.43% in assay [13]; -2.46% in assay [14]; 1.96% in assay [15]; 1.16% in [16]; 2.21% in assay [17]; 1.76% in assay [18]. Besides, the inhibition in assay [19] stood at 1.06%; in assay [20], 1.18%.

`COc1cc(N2CCN(C(C)C)CC2)ccc1Nc1nc(Nc2cccc3ncccc23)c2cc[nH]c2n1`: the inhibition in [1] was 2.09%; in [2], 1.16%; in assay [3], 0.4%; in assay [4], 0.17%; in [5] it was 0.88%; in [6] it was -0.99%. The inhibition in [7] is 2.24%; in assay [8] it was -0.3%; in assay [9] it was 5.51%; in assay [10], 7.7%; in [11], 44.4%; in assay [12], 0.44%. Also, the inhibition was 10% in [13]; -4.53% in [14]; -4.83% in assay [15]; -2.09% in [16]; 1.97% in [17]; 0.3% in [18]. Besides, the inhibition in assay [19] amounted to 0.87%; in assay [20], 0.6%.

For `CS(=O)(=O)CCNCc1ccoc1-c1ccc2ncnc(Nc3ccc(OCc4ccccc4)cc3)c2c1`, the inhibition in assay [1] was 7.96%; in assay [2], 3.15%; in assay [3], 2.98%; in assay [4] it was 0.88%; in assay [5], 1.51%; in [6], 3.25%. Further, the inhibition was 50.9% in [7]; 32.3% in assay [8]; 79.9% in assay [9]; -0.1% in [10]; 1.52% in [11]; 1.6% in assay [12]. The inhibition in [13] was 0.27%; in assay [14] it was -2.87%; in assay [15], 2.44%; in assay [16], -0.37%; in assay [17], 2.62%; in assay [18], 2.09%. Besides, the inhibition in assay [19] turned out to be 3.53%; in assay [20], 0.96%.

Turning to `O=C(Nc1n[nH]c2nnc(-c3cccnc3)cc12)C1CC1`, the inhibition in [1] is 3.72%; in [2] it was 0.63%; in [3], 2.01%; in assay [4], 2.37%; in [5], 0.6%; in assay [6] it was -2.7%. Besides, the inhibition in assay [7] was -0.28%; in assay [8], -0.62%; in assay [9] it was 1.8%; in [10], -1.4%; in assay [11] it was 0.68%; in assay [12], -0.26%. Moreover, the inhibition was -1.66% in [13]; -0.17% in assay [14]; -1.08% in [15]; -0.85% in assay [16]; -0.69% in assay [17]; 0.05% in assay [18]. The inhibition in assay [19] worked out at 1.8%; in assay [20] it was 2.02%.

On to `CNC(=O)c1sc(-n2cnc3cc(OC)c(OC)cc32)cc1OCc1ccccc1C(F)(F)F`, for which the inhibition in [1] turned out to be 14%; in [2], 4.48%; in assay [3], 3.52%; in assay [4] it was 0.98%; in assay [5] it was 5.78%; in assay [6], 2.12%. Besides, the inhibition in [7] is 3.74%; in assay [8], 6.92%; in assay [9], 10.3%; in assay [10], 2.95%; in [11], 5.74%; in [12], 3.32%. Further, the inhibition in [13] was 3.26%; in assay [14], -4.6%; in assay [15], 7.69%; in assay [16] it was 4.22%; in [17], 7.4%; in assay [18] it was 2.02%. Also, the inhibition in [19] stood at 7.23%; in assay [20], 0.59%.

Take `COc1cccc(-n2ncc3c(N/N=C/c4ccc(C(=O)NCCN(C)C)cc4)ncnc32)c1`: the inhibition was 46.4% in assay [1]; 5.98% in assay [2]; 7.32% in [3]; 6.37% in assay [4]; 30.5% in [5]; 0.77% in [6]. In addition, the inhibition in assay [7] is 10.5%; in assay [8], 23.2%; in assay [9], 49.9%; in [10] it was 3.03%; in [11] it was 1.12%; in assay [12], 1.87%. The inhibition worked out at 3.63% in assay [13]; 4.74% in [14]; 9.7% in assay [15]; 5.08% in [16]; 10.7% in assay [17]; 6.47% in assay [18]. The inhibition in assay [19] came to 9.95%; in [20] it was 0.01%.
